NS1 function inh: inhibitors of influenza NS1 protein function | AID 2326 | Potency, µM (titrated, usually from 46.1 µM), for the others: at the highest dose activity, positive = more growth | actives 0.4% (n = 270,000); calls by dose curve; note: potency is the fitted concentration of half-maximal effect; actives are rising curves; nearly all actives have a fitted effect of over 50% in size
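Read-out: OD600 growth recovery of NS1-expressing budding yeast. Cells grown overnight at 30C in -URA glucose medium, washed, resuspended and diluted 1:100 in 2% galactose assay medium, pH 6.0. Same strain lacking NS1 served as positive control.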
Cycloheximide cs: counter-screen for Shiga toxin inhibitors: cycloheximide protein synthesis inhibition; AID 2314; actives 12% (n = 300,000); max response, %; cell reporter, cycloheximide protein synthesis inhibition counterscreen; in the data active = max response mostly above about 13%, no sharp cut-off; inactive = mostly below about 14%; note: read at 38.3 µM for the half of the compounds with a filed dose; 0% is about no effect
Pf growth 96h: inhibits malaria parasite growth, 96 h. P. falciparum luciferase reporter growth, 96 h. Potency, µM (highest dose often 28.7 µM), for the others: at the highest dose activity change, negative = inhibition, actives largely listed as inhibitors. actives 6.9% (n = 320,000). AID 504834; note: potency is the fitted concentration of half-maximal effect; % is set by controls: 0 for no effect and ±100 for the full control effect
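Luminescence readout: decreased luciferase signal marks inhibited growth of reporter-expressing P. falciparum in infected red cells (2% hematocrit, 0.05% parasitemia final), exposed to compound two generations (96 h, 37 C, 5% CO2).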
Shiga inhibitor: inhibitors of Shiga toxin in Vero cells; Vero cells, Shiga toxin protein synthesis inhibition reporter; inhibition, % at 38.7 µM; AID 2315; actives 9.2% (n = 290,000); in the data active = inhibition mostly above about 28%, no sharp cut-off; inactive = mostly below about 43%; note: 0% is about no effect
Sm TGR block: S. mansoni TGR enzyme inhibition. purified TGR, DTNB reduction, TNB absorbance 405 nm. actives 3% (n = 360,000). Potency, µM (highest dose often 114 µM), without a hit: at the top dose activity change, negative = inhibition, actives largely listed as inhibitors. Q962Y6; note: potency is the fitted concentration of half-maximal effect; % is set by controls: 0 for no effect and ±100 for the full control effect; nearly all actives have a fitted effect of over 60% in size
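TGR 20 nM + NADPH 100 uM (dispensed conc.), cpd preinc 15 min RT; start with NADPH (500 uM addition) then DTNB (15 mM addition). Kinetic TNB absorbance, 405 nm filter. Four-parameter Hill fit across titration.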
Pf growth 48h: P. falciparum growth inhibition at 48 hours (one generation); Potency, µM (doses to about 28.7 µM), for inactives: at the highest dose activity change, negative = inhibition, most hits filed as inhibitors; P. falciparum luciferase growth in erythrocytes, 48 h; AID 504832; actives 5.9% (n = 310,000); note: potency is the fitted concentration of half-maximal effect; % is set by controls: 0 for no effect and ±100 for the full control effect
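Luciferase-expressing P. falciparum in infected erythrocytes (2% hematocrit, 0.1% parasitemia final) in RPMI 1640/0.5% Albumax were exposed to compound for 48 hours at 37 C, 5% CO2; growth read as luminescence.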
* = called active by the depositor; ? = inconclusive; . = not tested or not shown; + = active, no number; [ ] = remark or other dose. A selection: hits, their analogues and other compounds. The true share with any hit is near 21%. Unless noted, calls come from the whole dose curve; as a rule, active = well fitted curve in the direction sought with a large enough effect; inconclusive = small, poorly fitted or top-dose-only effect, or another doubt; inactive = no such curve, though single readings can be large; an effect the other way counts as inactive or inconclusive.

SMILES | NS1 function inh | Cycloheximide cs | Pf growth 96h | Shiga inhibitor | Sm TGR block | Pf growth 48h
CN(C)c1ccc(-c2ccncc2)cc1 | -8.1% | 11.4 | . | 20.8 | -17.3% | 18.9%
CCOC(=O)Cc1c(C(=O)OCC)nnc2c(-c3ccccc3)c(C)nn12 | . | . | . | . | 17.0% | .
O=c1c(Cl)c(Cl)cnn1Cc1ccc(F)cc1 | -3.3% | -6.0 | ? | 47.6 | 20µM* | -18.7%
O=C(Cc1ccccc1)Nc1ccccc1Oc1ccccc1 | 0.7% | 7.4 | 42.0% | 14.9 | 7.0% | 8.4%
COc1cccc2cc(-c3ccnc(N)n3)oc12 | 6.5% | 32.7* | 476.3% | 106.7* | 2.3% | 15.5%
COc1ccc(NC(=O)CCn2c(=O)c3cccn3c3ccccc32)cc1 | -2.3% | -5.8 | ? | -8.0 | -1.3% | -10.8%
CCC(=O)c1ccc(N2CCN(C(=O)c3cccs3)CC2)c(F)c1 | -40.1% | 21.3* | ? | 22.1 | -16.1% | -3.9%
CC(C)Cn1cc(C(=O)NCc2cccs2)c2c3ccccc3n(C)c2c1=O | -12.1% | -5.9 | 8.28µM* | -25.4 | -3.5% | ?
Cc1ccc(O)c(NC(=O)c2noc(C(C)C)c2[N+](=O)[O-])c1 | . | 42.3* | ? | 48.7 | 35.5µM* | -25.0%
c1ccc(C2C/C(=N\N3CCOCC3)c3ccccc3O2)cc1 (stereo not drawn) | -2.0% | -5.1 | 7.2% | -7.5 | 6.8% | 25.4%
COc1ccc2nc(NC(=O)c3ccccc3[N+](=O)[O-])sc2c1 | 5.0% | 39.7* | -23.6% | 71.1* | 15.0% | 13.1%
COc1ccc2nc(N(Cc3cccnc3)C(=O)C3CCCCC3)sc2c1 | . | . | . | . | 1.5% | .
CCc1noc(C)c1C(=O)N1CCN(S(=O)(=O)c2ccc(Br)cc2Cl)CC1 | . | . | ? | . | -11.2% | ?
c1ccc(Cn2ccc(-c3cnc(-c4ccccc4)s3)n2)cc1 | -93.5% | 40.8* | 286.0% | 108.5* | -10.4% | .
CCOc1cc(C#N)c(NC(=O)c2cccc(S(=O)(=O)N3CCOCC3)c2)cc1OCC | . | . | . | . | -9.1% | .
O=C(Nc1ccc(Cl)c(Cl)c1)c1ccc(Cn2cc(Cl)cn2)cc1 | -19.6% | 31.9* | -16.7% | + | -3.8% | ?
O=C(N/N=C/c1cccnc1)c1sc2ccccc2c1Cl | -37.4% | 21.0* | -13.4% | 17.4 | -4.8% | ?
COc1ccc(N2CC(C(=O)N[C@@H](C)C(=O)NCCc3ccccc3)CC2=O)cc1 (stereo partly drawn) | 11.4% | -2.0 | 23.7% | -2.9 | -2.6% | 14.9%
CC(C)NC(=O)c1cc(-c2cccs2)on1 | 5.1% | 30.6* | . | 56.6* | 1.9% | 137.0%
CN(C)c1ccc(/C(=N\O)c2ccccc2)cc1 | 8.3% | 34.6* | 59.5% | 83.1* | -3.1% | 61.4%
Cc1cc(C(=O)OCC(=O)NC2CCCCC2)c(C)o1 | -5.0% | -2.4 | 1.0% | -15.2 | -17.1% | .
COc1cc(/C=C2/CCc3ccccc3C2=O)cc(OC)c1OC | -16.9% | 10.7 | ? | 13.3 | -1.3% | ?
Cc1cc2oc(=O)cc(CN3CCN(C/C=C/c4ccccc4)CC3)c2cc1O | -43.8% | -3.2 | . | 7.5 | -13.6% | 2.94µM*
O=C1CC(N2CCOCC2)C(=O)N1c1ccc2c(c1)OCO2 (stereo not drawn) | -21.7% | -2.0 | . | -7.1 | 50.1µM* | 9.6%
CCN1C(=O)C2C(c3ccc(O)c(OC)c3)NC(C)(C(=O)OC)C2C1=O (stereo not drawn) | -1.1% | -4.7 | 56.5% | -8.2 | -8.0% | 21.2%
CCOc1ccc(C(=O)NCCn2cc(SCC(=O)Nc3cc(C)on3)c3ccccc32)cc1 | -24.9% | 14.9* | . | 18.2 | 0.1% | ?
CN(/N=C/c1ccccc1O)C(=S)c1ccccc1 | -6.4% | 24.7* | 173.6% | 77.0 | 4.2% | ?
Cn1c(-c2ccc(F)cc2)cnc1SCC(=O)Nc1ccccc1N1CCOCC1 | -6.5% | 27.2* | . | 56.0* | 0.7% | -38.6%
CCOc1ncccc1C(=O)OCC(=O)NC(=O)c1ccccc1 | . | . | 68.1% | . | -19.3% | 9.5%

Compound activity (PubChem BioAssay)
